In PubChem BioAssay AID434970 (Sanford-Burnham Center for Chemical Genomics, 2010):
The whole screen tested about 11,000 compounds, of which about 310 (2.8%) were called active. Rule as the data show it: active = activity change below about -85%; inactive = the rest. What follows is part of a selection rich in actives, with near analogues and random picks from the rest.

The compounds below were run on intestinal alkaline phosphatase [Mus musculus] (assay: mouse intestinal phosphatase enzyme activation – biochemical, luminescence, single concentration, confirmation (AID 434970)). Details: purified mouse IAP, CDP-Star luminescence, 30 min, at 10 µM; activation factor: measured here: IAP activation factor, stronger effect = higher value; activity change, negative = activation: stronger effect = lower value.

Q: With `CC(=O)c1sc(Nc2nc(C)cc(C)n2)nc1C` as the compound, how does the activation factor read?
A: The activation factor was 0.928.

Q: And the activity change, negative = activation?
A: The activity change, negative = activation was 7.2% (inactive).

Q: How did the activation factor turn out when `CCC(C)OC(=O)c1cc(C)nc2c(Br)cc(Br)cc12` (centres undefined) was run?
A: The activation factor was 1.02.

Q: And the activity change, negative = activation?
A: Its activity change, negative = activation is -2% (inactive).

Q: `S=c1[nH]ncn1/N=C/c1ccc(N2CCOCC2)cc1` was tested. Which activation factor did it give?
A: Its activation factor is 1.

Q: What about the activity change, negative = activation of the same compound?
A: Its activity change, negative = activation is -0.35% (inactive).

Q: For `O=C(C[C@H]1C[C@H](C(=O)N2CCOCC2)[C@@]2(CCC3CCCC3)c3[nH]c4cc(-c5ccco5)ccc4c3CCN2C1=O)NCCc1ccccn1`, which activation factor is on record?
A: Its activation factor is 1.17.

Q: And the activity change, negative = activation?
A: The activity change, negative = activation was -17.2% (inactive).

Q: For `O=C(Nc1ccccc1-c1ccccc1)NC1CC2CCCC(C1)N2Cc1ccc(F)cc1` (centres undefined), which activation factor is on record?
A: Its activation factor is 3.7.

Q: What about the activity change, negative = activation of the same compound?
A: The activity change, negative = activation was -270% (active).

Q: With `O=C(Nc1ccc2ccccc2c1)c1cn(-c2ccccc2)nc1-c1cccs1` as the compound, how does the activation factor read?
A: Its activation factor is 1.61.

Q: And the activity change, negative = activation?
A: The activity change, negative = activation was -60.9% (inactive).

Q: Which results are given for `CCc1cc(Cn2nc(-c3ccccc3)cc2C(=O)NCc2ccc(C)cc2)on1`?
A: activation factor: 1.7; activity change, negative = activation: -69.7% (inactive)

Q: How did the activation factor turn out when `O=C(Nc1ccc2c(c1)OCCO2)C1CCN(S(=O)(=O)c2cccc3nsnc23)CC1` was run?
A: Its activation factor is 0.988.

Q: And the activity change, negative = activation?
A: The activity change, negative = activation was 1.25% (inactive).

Q: What does the source list for `Cc1ccc(C)c(CN2CCC(CNC(=O)Nc3ccc(C)c(F)c3)CC2)c1`?
A: activation factor: 2.16; activity change, negative = activation: -116% (active)

Q: How did the activation factor turn out when `CC(=O)NC(NC(=S)Nc1ccc(N=Nc2ccccc2C)cc1C)C(Cl)(Cl)Cl` (centres undefined) was run?
A: Its activation factor is 0.848.

Q: What about the activity change, negative = activation of the same compound?
A: Its activity change, negative = activation is 15.2% (inactive).

Q: With `N#Cc1ccc(N2CCN(c3ccc(F)cc3)CC2)cc1` as the compound, how does the activation factor read?
A: Its activation factor is 0.995.

Q: And the activity change, negative = activation?
A: The activity change, negative = activation was 0.5% (inactive).

Q: How did the activation factor turn out when `Cc1ccc(NCc2nnc(SCC(N)=O)n2CC2CCCO2)c(C)c1` (centres undefined) was run?
A: Its activation factor is 1.09.

Q: What about the activity change, negative = activation of the same compound?
A: Its activity change, negative = activation is -9.4% (inactive).

Q: For `CCc1cccc(CN2CCC(CNC(=O)Nc3ccc(Cl)cc3)CC2)c1`, which activation factor is on record?
A: Its activation factor is 1.68.

Q: And the activity change, negative = activation?
A: Its activity change, negative = activation is -67.9% (inactive).

Q: With `OC[C@@H]1[C@@H](c2ccccc2)C(c2cccc(Cl)c2)=NN1c1ccccc1` as the compound, how does the activation factor read?
A: Its activation factor is 2.28.

Q: What about the activity change, negative = activation of the same compound?
A: The activity change, negative = activation was -128% (active).

Q: `CC1CCCC(C(=O)O)N1C(=O)CCS` (centres undefined) was tested. Which activation factor did it give?
A: The activation factor was 0.988.

Q: And the activity change, negative = activation?
A: Its activity change, negative = activation is 1.25% (inactive).

Q: Which results are given for `CCOC(=O)c1ccc(NC(=O)C2CCN(S(=O)(=O)CC)CC2)cc1`?
A: activation factor: 0.952; activity change, negative = activation: 4.8% (inactive)

Q: What does the source list for `O=C1CN(c2ccccc2F)C(=O)CN1c1ccccc1F`?
A: activation factor: 1.01; activity change, negative = activation: -1.1% (inactive)

Q: What does the source list for `O=C(c1cc(-c2cccs2)on1)N1CCN(C(c2ccccc2)c2ccccc2)CC1`?
A: activation factor: 0.971; activity change, negative = activation: 2.95% (inactive)

Q: Which results are given for `CCOP(=O)(OCC)C(NC(=O)Nc1ccc(Cl)cc1)c1ccccc1` (centres undefined)?
A: activation factor: 1.56; activity change, negative = activation: -56.5% (inactive)

Q: What does the source list for `C#CCOCCOCCOCCNc1nc(N2CCN(C(=O)CCCCCCCCCCNC(=O)[C@@H](CCSC)n3cc(CCO)nn3)CC2)nc(N2CCN(C(=O)CCCCCCCCCCNC(=O)[C@H]([C@@H](C)CC)n3cc(CCCCN=C(N)N)nn3)CC2)n1`?
A: activation factor: 22.1; activity change, negative = activation: -2110% (active)

Q: With `O=C(Nc1ccccc1)Nc1cc(Cl)cc(Cl)c1` as the compound, how does the activation factor read?
A: The activation factor was 3.41.

Q: What about the activity change, negative = activation of the same compound?
A: Its activity change, negative = activation is -241% (active).

Q: How did the activation factor turn out when `COc1cc(O)c2c(c1)OC(C)(C)CC2=O` was run?
A: Its activation factor is 1.08.

Q: And the activity change, negative = activation?
A: Its activity change, negative = activation is -7.6% (inactive).

Q: `S=C(Nc1cccc(Cl)c1)NC1CC2CCCC(C1)N2C1CCCC1` (centres undefined) was tested. Which activation factor did it give?
A: Its activation factor is 1.44.

Q: And the activity change, negative = activation?
A: Its activity change, negative = activation is -44.3% (inactive).

Q: For `O=C(CCCNS(=O)(=O)c1cccs1)N1CCN(c2ccc(F)cc2)CC1`, which activation factor is on record?
A: Its activation factor is 0.934.

Q: What about the activity change, negative = activation of the same compound?
A: The activity change, negative = activation was 6.55% (inactive).

Q: How did the activation factor turn out when `O=C(O)C1=C(C(=O)Nc2ccc(F)c(Cl)c2)CCCC1` was run?
A: Its activation factor is 0.98.

Q: What about the activity change, negative = activation of the same compound?
A: Its activity change, negative = activation is 2% (inactive).

Q: For `COC(=O)[C@H]1C2CCC(C(=O)OC)(CC2)[C@H]1C(=O)OC`, which activation factor is on record?
A: The activation factor was 0.915.

Q: What about the activity change, negative = activation of the same compound?
A: Its activity change, negative = activation is 8.55% (inactive).

Q: For `O=C(NCCc1c[nH]c2ccccc12)Nc1cccc2ccccc12`, which activation factor is on record?
A: The activation factor was 1.29.

Q: What about the activity change, negative = activation of the same compound?
A: Its activity change, negative = activation is -28.6% (inactive).

Q: With `COC(=O)[C@H](Cc1ccc(O)cc1)NC(=O)Cn1cnc2c(NCc3ccccc3)ncnc21` as the compound, how does the activation factor read?
A: The activation factor was 1.08.

Q: What about the activity change, negative = activation of the same compound?
A: The activity change, negative = activation was -8.5% (inactive).

Q: Which activation factor does the source give for `[N-]=[N+]=CC(=O)CCCN1C(=O)c2ccccc2C1=O` here?
A: The activation factor was 1.09.

Q: And the activity change, negative = activation?
A: The activity change, negative = activation was -9.05% (inactive).

Q: How did the activation factor turn out when `Cc1cccc(NC(=O)Nc2ccc3c(c2)CCC3)c1` was run?
A: Its activation factor is 1.41.

Q: And the activity change, negative = activation?
A: The activity change, negative = activation was -41.4% (inactive).

Q: What does the source list for `C=CCNc1nc(Nc2ccc(OC)cc2)nc(OC)n1`?
A: activation factor: 0.992; activity change, negative = activation: 0.8% (inactive)

Q: With `Cc1cccc(NC(=O)NC(C)CCc2ccccc2)c1` (centres undefined) as the compound, how does the activation factor read?
A: Its activation factor is 2.83.

Q: What about the activity change, negative = activation of the same compound?
A: Its activity change, negative = activation is -183% (active).

Q: For `CC(NC(=O)Nc1ccc(Cl)cc1)c1ccccc1` (centres undefined), which activation factor is on record?
A: Its activation factor is 2.11.

Q: What about the activity change, negative = activation of the same compound?
A: The activity change, negative = activation was -111% (active).

Q: With `O=C(O)CCN(CCC(=O)O)c1ccccc1` as the compound, how does the activation factor read?
A: The activation factor was 1.02.

Q: What about the activity change, negative = activation of the same compound?
A: Its activity change, negative = activation is -1.9% (inactive).

Q: Which results are given for `COCCNC(=O)CN(C)S(=O)(=O)c1ccc2c(c1)OCCO2`?
A: activation factor: 0.928; activity change, negative = activation: 7.15% (inactive)

Q: Which activation factor does the source give for `CC[C@H](C)Cc1cn([C@@H](CCCCNC(=O)OC(C)(C)C)C(=O)NCCCCCCCCCCC(=O)N2CCN(C(=O)OC(C)(C)C)CC2)nn1` here?
A: Its activation factor is 1.57.

Q: And the activity change, negative = activation?
A: Its activity change, negative = activation is -56.9% (inactive).

Q: `O=C(Nc1ccccc1)c1ccc(S(=O)(=O)N2CCOCC2)cc1` was tested. Which activation factor did it give?
A: The activation factor was 1.01.

Q: And the activity change, negative = activation?
A: Its activity change, negative = activation is -1.35% (inactive).
